In assay [1] the target is Tyrosine-protein kinase SYK (Homo sapiens) (UniProt P43405). As to conditions: at 1 µM.
Assay [2] deals with T1, Tyrosine-protein kinase Tec (Homo sapiens) (UniProt P42680).
T1 sequence (whole entry): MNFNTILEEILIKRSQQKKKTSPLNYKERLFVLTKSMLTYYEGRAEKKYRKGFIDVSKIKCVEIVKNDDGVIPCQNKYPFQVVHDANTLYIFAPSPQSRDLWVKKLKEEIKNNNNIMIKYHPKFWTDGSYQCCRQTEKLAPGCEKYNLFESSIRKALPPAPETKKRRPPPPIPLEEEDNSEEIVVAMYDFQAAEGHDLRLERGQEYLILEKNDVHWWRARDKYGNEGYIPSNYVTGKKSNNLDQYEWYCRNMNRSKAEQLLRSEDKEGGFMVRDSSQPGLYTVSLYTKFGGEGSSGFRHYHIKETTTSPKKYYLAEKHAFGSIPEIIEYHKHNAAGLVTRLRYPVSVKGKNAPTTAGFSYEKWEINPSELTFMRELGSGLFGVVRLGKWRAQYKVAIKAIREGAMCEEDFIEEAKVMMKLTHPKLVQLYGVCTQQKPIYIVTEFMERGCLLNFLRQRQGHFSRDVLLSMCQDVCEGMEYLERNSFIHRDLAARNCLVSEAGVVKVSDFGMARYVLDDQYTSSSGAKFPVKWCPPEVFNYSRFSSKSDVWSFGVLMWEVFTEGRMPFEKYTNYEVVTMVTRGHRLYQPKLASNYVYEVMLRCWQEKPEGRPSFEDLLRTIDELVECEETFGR
As to conditions: at 0.1 µM.

The target in assay [3] is T1, Tyrosine-protein kinase Tec (Homo sapiens). As to conditions: at 1 µM.
Assay [4] has as its target Angiopoietin-1 receptor (Homo sapiens) (UniProt Q02763). As to conditions: at 0.1 µM.
For assay [5] the target is unchanged. As to conditions: at 1 µM.
Assay [6] addresses T2, Non-receptor tyrosine-protein kinase TNK1 (Homo sapiens) (UniProt Q13470).
T2 sequence (whole entry): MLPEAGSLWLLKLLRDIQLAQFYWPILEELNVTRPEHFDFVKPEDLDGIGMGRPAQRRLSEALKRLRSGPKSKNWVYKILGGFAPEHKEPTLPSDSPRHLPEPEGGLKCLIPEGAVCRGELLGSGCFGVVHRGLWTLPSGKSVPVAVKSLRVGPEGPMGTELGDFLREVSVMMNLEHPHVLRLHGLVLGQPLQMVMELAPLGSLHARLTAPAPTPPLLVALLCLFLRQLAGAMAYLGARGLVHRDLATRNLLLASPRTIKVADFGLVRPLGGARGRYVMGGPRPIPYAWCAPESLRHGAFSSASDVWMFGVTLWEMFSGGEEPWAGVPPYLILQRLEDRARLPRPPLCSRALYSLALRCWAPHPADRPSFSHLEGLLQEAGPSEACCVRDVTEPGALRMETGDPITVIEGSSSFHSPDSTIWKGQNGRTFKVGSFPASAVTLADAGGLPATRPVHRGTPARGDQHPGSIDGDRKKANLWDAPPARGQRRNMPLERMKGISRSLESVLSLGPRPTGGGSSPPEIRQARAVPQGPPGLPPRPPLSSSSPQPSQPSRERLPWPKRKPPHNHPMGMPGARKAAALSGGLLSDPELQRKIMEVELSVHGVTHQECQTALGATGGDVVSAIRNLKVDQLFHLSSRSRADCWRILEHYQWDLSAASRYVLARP
As to conditions: at 0.1 µM.

Assay [7] addresses T2, Non-receptor tyrosine-protein kinase TNK1 (Homo sapiens). As to conditions: at 1 µM.
Assay [8] has as its target Activated CDC42 kinase 1 (Homo sapiens) (UniProt Q07912). As to conditions: at 0.1 µM.
For assay [9] the target is unchanged. As to conditions: at 1 µM.
Assay [10] addresses High affinity nerve growth factor receptor (Homo sapiens) (UniProt P04629). As to conditions: at 0.1 µM.
For assay [11] the target is unchanged. As to conditions: at 1 µM.
The target of assay [12] is BDNF/NT-3 growth factors receptor (Homo sapiens) (UniProt Q16620). As to conditions: at 0.1 µM.
For assay [13] the target is unchanged. As to conditions: at 1 µM.
Assay [14] has as its target NT-3 growth factor receptor (Homo sapiens) (UniProt Q16288). As to conditions: at 0.1 µM.
Assay [15] shares this target. As to conditions: at 1 µM.
The target of assay [16] is T3, Tyrosine-protein kinase TXK (Homo sapiens) (UniProt P42681).
T3 sequence (whole entry): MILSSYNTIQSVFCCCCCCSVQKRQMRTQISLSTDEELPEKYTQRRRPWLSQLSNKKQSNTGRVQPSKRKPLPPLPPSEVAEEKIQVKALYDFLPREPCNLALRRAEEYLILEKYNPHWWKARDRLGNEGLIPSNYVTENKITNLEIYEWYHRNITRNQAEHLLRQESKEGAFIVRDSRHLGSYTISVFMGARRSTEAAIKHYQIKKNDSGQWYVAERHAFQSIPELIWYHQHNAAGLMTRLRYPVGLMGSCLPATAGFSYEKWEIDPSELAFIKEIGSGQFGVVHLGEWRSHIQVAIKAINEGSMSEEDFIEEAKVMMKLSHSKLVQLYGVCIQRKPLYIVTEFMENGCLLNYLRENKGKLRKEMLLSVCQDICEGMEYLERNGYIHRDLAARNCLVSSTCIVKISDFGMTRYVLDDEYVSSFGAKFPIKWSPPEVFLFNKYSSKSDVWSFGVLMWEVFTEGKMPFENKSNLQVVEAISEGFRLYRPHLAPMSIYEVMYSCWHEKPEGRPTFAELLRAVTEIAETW
As to conditions: at 0.1 µM.

The target in assay [17] is T3, Tyrosine-protein kinase TXK (Homo sapiens). As to conditions: at 1 µM.
Assay [18] deals with Non-receptor tyrosine-protein kinase TYK2 (Homo sapiens) (UniProt P29597). As to conditions: at 0.1 µM.
In assay [19] the target is T4, Dual specificity protein kinase TTK (Homo sapiens) (UniProt P33981).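 Further: reported figures are mean TTK inhibition at 1 µM.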
T4 sequence (whole entry): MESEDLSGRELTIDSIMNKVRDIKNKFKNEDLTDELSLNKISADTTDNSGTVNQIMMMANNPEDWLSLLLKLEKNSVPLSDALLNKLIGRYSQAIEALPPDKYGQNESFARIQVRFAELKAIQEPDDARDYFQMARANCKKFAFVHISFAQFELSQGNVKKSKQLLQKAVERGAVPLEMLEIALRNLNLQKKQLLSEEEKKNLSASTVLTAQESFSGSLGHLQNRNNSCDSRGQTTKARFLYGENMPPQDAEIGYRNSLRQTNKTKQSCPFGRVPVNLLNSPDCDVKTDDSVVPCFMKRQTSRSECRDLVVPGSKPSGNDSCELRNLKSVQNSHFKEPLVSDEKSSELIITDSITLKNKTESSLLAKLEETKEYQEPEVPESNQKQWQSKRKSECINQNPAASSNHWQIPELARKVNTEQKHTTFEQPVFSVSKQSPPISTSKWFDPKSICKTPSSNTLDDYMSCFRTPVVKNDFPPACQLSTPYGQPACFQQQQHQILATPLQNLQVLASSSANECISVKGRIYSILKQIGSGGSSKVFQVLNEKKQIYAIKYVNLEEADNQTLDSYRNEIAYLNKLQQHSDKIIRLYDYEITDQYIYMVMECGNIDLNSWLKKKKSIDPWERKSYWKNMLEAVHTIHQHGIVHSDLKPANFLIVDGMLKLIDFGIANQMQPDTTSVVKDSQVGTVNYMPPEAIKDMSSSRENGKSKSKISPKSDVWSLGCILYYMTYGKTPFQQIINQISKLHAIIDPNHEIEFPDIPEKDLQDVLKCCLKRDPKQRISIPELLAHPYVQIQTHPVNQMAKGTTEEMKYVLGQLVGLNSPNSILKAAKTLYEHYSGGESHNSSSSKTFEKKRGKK
As to conditions: at 1 µM.

In assay [20] the target is T5, Aurora kinase A (Homo sapiens) (UniProt O14965).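 Further: each reported value is a mean percent inhibition of Aurora-A.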
T5 sequence (whole entry): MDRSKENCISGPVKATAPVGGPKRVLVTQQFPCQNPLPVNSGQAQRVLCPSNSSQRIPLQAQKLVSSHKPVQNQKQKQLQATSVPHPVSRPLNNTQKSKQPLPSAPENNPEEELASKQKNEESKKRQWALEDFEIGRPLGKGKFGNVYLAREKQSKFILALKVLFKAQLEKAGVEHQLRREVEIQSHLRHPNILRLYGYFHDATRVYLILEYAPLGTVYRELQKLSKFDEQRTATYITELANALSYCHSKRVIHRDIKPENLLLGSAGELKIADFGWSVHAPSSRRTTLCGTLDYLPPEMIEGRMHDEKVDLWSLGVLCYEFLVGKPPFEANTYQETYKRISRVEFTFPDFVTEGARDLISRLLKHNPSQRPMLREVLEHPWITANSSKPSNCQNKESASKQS
As to conditions: at 0.1 µM.

Here are results for three molecules from ChEMBL document CHEMBL1961873, “Compounds: GSK PKIS; Assays: Nanosyn kinase panel” (2012).

Chain of Angiopoietin-1 receptor (Homo sapiens) (Q02763 whole entry): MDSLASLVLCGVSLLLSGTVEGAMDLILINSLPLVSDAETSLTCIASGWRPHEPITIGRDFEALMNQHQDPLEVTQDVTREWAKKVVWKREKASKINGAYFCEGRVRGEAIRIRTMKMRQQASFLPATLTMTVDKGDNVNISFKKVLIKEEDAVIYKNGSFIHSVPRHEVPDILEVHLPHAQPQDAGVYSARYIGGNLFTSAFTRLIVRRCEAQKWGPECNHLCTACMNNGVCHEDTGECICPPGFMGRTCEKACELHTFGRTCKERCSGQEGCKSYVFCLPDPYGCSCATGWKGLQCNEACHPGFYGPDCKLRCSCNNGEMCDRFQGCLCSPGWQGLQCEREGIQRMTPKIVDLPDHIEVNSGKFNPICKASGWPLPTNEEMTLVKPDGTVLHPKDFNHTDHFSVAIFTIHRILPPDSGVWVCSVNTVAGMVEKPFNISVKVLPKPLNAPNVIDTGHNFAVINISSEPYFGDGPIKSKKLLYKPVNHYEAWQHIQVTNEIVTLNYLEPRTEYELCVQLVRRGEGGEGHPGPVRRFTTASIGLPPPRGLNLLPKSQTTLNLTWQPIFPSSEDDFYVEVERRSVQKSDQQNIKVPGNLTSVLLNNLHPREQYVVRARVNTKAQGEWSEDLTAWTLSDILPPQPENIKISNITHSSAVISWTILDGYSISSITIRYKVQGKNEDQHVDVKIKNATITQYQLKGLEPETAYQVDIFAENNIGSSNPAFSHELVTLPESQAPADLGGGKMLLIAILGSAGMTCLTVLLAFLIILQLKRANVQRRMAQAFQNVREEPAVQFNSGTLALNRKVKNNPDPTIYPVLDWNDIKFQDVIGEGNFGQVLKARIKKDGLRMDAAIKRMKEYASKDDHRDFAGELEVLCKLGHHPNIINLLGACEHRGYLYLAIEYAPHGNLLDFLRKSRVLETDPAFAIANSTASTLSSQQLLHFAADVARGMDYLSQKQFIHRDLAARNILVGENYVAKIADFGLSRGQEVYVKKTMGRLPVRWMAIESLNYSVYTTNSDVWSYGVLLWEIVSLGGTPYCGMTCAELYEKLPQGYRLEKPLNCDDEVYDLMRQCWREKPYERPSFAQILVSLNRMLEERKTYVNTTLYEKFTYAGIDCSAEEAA
Chain of BDNF/NT-3 growth factors receptor (Homo sapiens) (Q16620 32-822 limits assumed): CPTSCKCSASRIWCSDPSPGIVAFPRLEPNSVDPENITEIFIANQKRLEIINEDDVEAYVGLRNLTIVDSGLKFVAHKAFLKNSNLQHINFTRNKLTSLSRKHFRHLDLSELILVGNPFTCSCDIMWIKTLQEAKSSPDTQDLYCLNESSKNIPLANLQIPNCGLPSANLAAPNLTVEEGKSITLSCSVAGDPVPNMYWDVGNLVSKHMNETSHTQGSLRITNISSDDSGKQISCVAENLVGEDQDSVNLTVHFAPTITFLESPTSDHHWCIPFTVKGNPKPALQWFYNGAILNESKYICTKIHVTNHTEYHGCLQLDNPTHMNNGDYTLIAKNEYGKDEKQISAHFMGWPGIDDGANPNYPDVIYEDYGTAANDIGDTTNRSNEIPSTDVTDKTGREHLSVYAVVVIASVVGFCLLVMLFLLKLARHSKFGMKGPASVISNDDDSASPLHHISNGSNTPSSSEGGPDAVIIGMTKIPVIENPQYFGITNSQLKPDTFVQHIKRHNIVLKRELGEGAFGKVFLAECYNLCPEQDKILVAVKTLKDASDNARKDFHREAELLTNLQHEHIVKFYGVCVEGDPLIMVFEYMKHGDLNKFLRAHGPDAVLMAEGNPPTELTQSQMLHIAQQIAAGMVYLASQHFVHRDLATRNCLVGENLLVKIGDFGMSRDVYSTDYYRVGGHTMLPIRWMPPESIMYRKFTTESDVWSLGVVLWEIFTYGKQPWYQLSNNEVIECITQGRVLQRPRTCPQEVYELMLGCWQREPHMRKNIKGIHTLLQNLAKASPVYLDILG
Chain of NT-3 growth factor receptor (Homo sapiens) (Q16288 32-839 limits assumed): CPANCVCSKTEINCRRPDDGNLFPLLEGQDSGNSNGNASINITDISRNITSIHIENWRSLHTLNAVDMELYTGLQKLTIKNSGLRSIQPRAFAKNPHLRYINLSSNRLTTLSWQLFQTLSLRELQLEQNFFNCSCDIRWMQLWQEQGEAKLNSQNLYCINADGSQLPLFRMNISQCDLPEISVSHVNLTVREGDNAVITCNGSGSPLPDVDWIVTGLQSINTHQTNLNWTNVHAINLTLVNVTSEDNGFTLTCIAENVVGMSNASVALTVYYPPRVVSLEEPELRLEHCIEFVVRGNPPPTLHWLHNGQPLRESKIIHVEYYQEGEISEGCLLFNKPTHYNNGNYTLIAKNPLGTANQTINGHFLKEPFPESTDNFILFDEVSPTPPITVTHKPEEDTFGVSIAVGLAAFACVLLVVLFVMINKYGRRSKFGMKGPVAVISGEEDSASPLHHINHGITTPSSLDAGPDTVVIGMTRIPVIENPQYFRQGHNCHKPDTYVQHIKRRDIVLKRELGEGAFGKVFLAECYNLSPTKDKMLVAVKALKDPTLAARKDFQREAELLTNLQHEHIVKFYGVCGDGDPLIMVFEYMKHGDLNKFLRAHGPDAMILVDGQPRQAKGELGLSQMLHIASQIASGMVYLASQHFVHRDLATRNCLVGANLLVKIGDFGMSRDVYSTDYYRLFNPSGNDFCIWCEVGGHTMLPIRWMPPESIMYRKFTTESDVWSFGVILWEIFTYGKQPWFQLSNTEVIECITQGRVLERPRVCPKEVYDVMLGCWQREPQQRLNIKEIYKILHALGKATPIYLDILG
Chain of Activated CDC42 kinase 1 (Homo sapiens) (Q07912 whole entry, looked up): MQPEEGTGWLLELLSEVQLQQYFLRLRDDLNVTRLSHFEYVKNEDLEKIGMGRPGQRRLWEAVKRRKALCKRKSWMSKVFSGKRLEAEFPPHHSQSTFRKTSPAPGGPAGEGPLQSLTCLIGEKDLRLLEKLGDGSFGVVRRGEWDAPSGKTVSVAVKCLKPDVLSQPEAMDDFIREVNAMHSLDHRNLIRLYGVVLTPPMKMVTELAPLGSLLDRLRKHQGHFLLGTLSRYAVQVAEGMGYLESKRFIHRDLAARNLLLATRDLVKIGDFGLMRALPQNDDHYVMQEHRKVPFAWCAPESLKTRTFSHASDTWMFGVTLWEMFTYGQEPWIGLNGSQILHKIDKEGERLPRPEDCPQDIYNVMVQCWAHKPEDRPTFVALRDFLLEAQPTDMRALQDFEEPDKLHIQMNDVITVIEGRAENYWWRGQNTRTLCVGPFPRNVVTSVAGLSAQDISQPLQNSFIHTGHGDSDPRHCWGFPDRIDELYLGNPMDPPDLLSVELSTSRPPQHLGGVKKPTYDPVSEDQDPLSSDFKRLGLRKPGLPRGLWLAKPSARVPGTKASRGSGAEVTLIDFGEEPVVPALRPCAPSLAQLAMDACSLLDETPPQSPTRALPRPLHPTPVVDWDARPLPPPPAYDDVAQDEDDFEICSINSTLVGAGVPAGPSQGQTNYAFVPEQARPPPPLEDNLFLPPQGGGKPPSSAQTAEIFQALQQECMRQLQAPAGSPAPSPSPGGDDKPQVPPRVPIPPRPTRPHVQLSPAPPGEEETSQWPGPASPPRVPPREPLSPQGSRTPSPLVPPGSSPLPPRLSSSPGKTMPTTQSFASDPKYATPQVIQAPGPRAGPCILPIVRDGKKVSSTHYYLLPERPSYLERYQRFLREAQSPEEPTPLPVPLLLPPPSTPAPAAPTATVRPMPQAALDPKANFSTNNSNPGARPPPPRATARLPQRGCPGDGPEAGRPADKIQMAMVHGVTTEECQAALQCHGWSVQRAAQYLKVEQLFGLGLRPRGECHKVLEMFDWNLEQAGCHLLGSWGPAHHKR
Chain of Non-receptor tyrosine-protein kinase TYK2 (Homo sapiens) (P29597 whole entry): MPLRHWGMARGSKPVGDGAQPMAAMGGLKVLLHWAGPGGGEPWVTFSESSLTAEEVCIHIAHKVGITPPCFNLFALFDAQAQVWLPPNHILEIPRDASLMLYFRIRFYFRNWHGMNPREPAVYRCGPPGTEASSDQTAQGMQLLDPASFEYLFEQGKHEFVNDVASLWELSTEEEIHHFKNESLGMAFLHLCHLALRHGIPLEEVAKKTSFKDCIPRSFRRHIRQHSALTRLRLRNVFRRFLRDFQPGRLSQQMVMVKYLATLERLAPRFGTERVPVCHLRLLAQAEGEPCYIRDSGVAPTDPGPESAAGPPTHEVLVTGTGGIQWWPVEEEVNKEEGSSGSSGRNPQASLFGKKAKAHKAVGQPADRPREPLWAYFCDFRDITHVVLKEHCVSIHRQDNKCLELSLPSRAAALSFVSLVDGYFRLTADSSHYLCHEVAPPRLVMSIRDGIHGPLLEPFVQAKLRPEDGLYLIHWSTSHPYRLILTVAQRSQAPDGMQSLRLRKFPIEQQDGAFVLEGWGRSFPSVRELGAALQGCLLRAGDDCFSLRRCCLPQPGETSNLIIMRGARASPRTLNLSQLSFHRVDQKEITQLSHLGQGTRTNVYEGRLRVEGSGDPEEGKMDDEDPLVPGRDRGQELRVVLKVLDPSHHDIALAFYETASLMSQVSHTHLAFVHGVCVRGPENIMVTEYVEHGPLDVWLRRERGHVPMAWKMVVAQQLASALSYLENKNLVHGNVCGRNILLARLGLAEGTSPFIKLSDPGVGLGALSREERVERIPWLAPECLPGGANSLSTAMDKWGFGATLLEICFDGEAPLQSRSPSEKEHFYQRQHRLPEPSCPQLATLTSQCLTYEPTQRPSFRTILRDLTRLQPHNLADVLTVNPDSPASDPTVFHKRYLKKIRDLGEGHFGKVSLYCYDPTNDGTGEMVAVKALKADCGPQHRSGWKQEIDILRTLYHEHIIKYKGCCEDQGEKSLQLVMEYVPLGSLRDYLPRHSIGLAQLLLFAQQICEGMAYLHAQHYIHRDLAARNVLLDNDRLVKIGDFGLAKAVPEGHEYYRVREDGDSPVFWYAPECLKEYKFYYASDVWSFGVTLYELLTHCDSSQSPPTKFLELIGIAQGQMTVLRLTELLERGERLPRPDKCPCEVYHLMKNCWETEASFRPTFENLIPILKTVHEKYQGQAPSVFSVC

The inhibition is the change of the read-out against control, counted positive when it falls. With `N#Cc1ccc(Oc2nccc(-c3c(-c4ccc(F)cc4)ncn3C3CCNCC3)n2)cc1`, the inhibition in [1] was -3.55%; in [2] it was 2.34%; in assay [3], 5.61%; in assay [4] it was 3.13%; in [5] it was 8.62%; in assay [6] it was -0.15%. Besides, the inhibition in [7] turned out to be 2.6%; in [8], 0.82%; in assay [9] it was 2.05%; in assay [10] it was 2.46%; in assay [11] it was 0.26%; in assay [12], 2.91%. Besides, the inhibition was 4.54% in assay [13]; 2.17% in [14]; 3.17% in assay [15]; -0.35% in assay [16]; 1.69% in assay [17]; -3.12% in assay [18]. Also, the inhibition in [19] stood at 8.89%; in assay [20] it was 3.21%.

In the case of `CCN(CC)Cc1ccc(Nc2nccc(-c3cnn4ncccc34)n2)cc1`, the inhibition was -0.45% in [1]; 0.83% in assay [2]; 3.21% in assay [3]; 3.9% in assay [4]; 12.2% in [5]; 5.27% in assay [6]. Besides, the inhibition in assay [7] was 32%; in assay [8], -0.16%; in [9], 3.2%; in [10], 2.7%; in assay [11], 12.1%; in assay [12] it was 4.49%. The inhibition in assay [13] is 7.47%; in assay [14] it was 2.83%; in assay [15], 5.86%; in assay [16] it was 0.47%; in assay [17], 1.91%; in [18] it was -7.84%. Besides, the results for the inhibition in assay [19] and in assay [20] were 29.4% and 4.39%, respectively.

With `Fc1ccc(-c2nc3n(c2-c2ccncc2)CCS3)cc1`, the inhibition was determined as 2.02% in assay [1]; 0.9% in assay [2]; 2.31% in [3]; 3.17% in assay [4]; 5.76% in assay [5]; 1.24% in [6]. Moreover, the inhibition in assay [7] was -1.81%; in assay [8] it was 0.78%; in [9], 0.1%; in [10] it was 2.38%; in [11], 1.45%; in assay [12], 2.62%. The inhibition in [13] was 0.16%; in [14], 2.96%; in [15], 3.11%; in assay [16] it was -0.13%; in assay [17] it was -0.14%; in assay [18] it was -8.34%. Further, the inhibition was 9.6% in [19] and -1.28% in assay [20].
